TrxR1 inh: qHTS Assay for Inhibitors of Mammalian Selenoprotein Thioredoxin Reductase 1 (TrxR1): qHTS | Thioredoxin reductase 1, cytoplasmic (Rattus norvegicus), O89049 | recombinant rTrxR1, NADPH fluorescence consumption, selenite substrate | Potency, µM (series often up to 114 µM), actives largely listed as inhibitors | 390,000 tested, 1% active | AID 588453, 2011; also: nearly all actives have a fitted effect of over 65% in size
Target sequence (O89049 whole entry, looked up): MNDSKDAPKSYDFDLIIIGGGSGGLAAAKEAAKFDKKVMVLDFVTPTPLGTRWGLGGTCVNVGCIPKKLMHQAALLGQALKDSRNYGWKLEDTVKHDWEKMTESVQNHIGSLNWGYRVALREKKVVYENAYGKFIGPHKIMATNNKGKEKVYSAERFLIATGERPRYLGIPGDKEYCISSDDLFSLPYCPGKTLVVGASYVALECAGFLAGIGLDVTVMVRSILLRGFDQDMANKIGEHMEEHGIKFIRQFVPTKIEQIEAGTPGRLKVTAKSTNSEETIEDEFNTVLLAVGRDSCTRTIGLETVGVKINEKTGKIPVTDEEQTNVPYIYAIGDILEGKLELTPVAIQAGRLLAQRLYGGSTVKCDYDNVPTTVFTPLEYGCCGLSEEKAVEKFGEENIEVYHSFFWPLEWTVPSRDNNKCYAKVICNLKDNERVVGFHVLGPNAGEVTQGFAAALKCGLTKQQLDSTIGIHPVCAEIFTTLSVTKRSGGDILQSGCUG
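Rat TrxR1 (90 nM in the dispensed reagent) was pre-reduced with 400 uM NADPH for 5 min at room temperature, then incubated with compound for 15 min. After 400 uM selenite was added, NADPH fluorescence (Ex 340/Em 450 nm) was followed for 8 min.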
GLS inhibitor: qHTS for Inhibitors of Glutaminase (GLS) | Glutaminase kidney isoform, mitochondrial (Homo sapiens), O94925 | GLS enzymatic activity, qHTS titration | Potency, µM (series often up to 45.5 µM), usual class: inhibitors | 410,000 tested, 0.21% active | AID 624170, 2012
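Human kidney-isoform GLS in 45 mM KH2PO4 pH 8.2, 0.02% Tween-20, with compound, started with 1mM L-Glutamine (added stock). Glutamate oxidase/HRP/Amplex red coupled fluorescence read at start and after 30 min at RT.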
TrxR1 substrate: qHTS Assay for Substrates of Mammalian Selenoprotein Thioredoxin Reductase 1 (TrxR1): qHTS; Thioredoxin reductase 1, cytoplasmic (Rattus norvegicus), O89049; purified TrxR1 substrate turnover, NADPH consumption readout; Potency, µM (titrated, usually from 114 µM); 390,000 tested, 0.01% active; AID 588456, 2011; also: nearly all actives have a fitted effect of over 50% in size
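Rat TrxR1, dispensed at 90 nM, was prereduced with 400 uM NADPH (final) for 5 min at ~22 deg C, then incubated with compound 15 min before 400 uM selenite. A first-read NADPH fluorescence drop versus no-compound background flagged substrates.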
LDHA inh: qHTS assay for inhibitors of human lactate dehydrogenase. L-lactate dehydrogenase A chain (Homo sapiens), P00338. purified LDHA, NADH/diaphorase-resazurin fluorescence; active compounds read low. activity change, % (values are at about 110 or 230 µM). 480,000 tested, 0.15% active. AID 1347041, 2019; in the data active = activity change below about -30%; inconclusive = mostly about -25% to -30%
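Human LDH5 (2 nM) was incubated with 0.06 mM NADH and 0.2 mM pyruvate for 5 min at room temperature in Tris pH 7.4. Remaining NADH was coupled through diaphorase/resazurin, and resorufin fluorescence was read at 0 and 20 min.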
mIDH1 inhibitor: qHTS for Inhibitors of mutant isocitrate dehydrogenase 1 (IDH1): qHTS | IDH1-R132H enzyme, NADPH consumption, diaphorase/resazurin fluorescence | Potency, µM (doses to about 76.6 µM), actives largely listed as inhibitors | 390,000 tested, 0.093% active; also: nearly all actives have a fitted effect of over 65% in size
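IDH1-R132H (0.5 ug/mL dispensed) in pH 7.5 Tris buffer was preincubated 30 min with compound, then given a substrate mix of 0.016 mM NADPH and 2 mM alpha-KG for 80 min at room temperature; remaining NADPH was read by diaphorase/resazurin fluorescence.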
PKM2 activator: qHTS Assay for Activators of Human Muscle isoform 2 Pyruvate Kinase; 260,000 tested, 0.34% active; purified PKM2, Kinase-Glo ATP luminescence, activation; response scale: 0% is enzyme alone, no compound; Potency, µM (series often up to 57.5 µM), hits mostly activators; Pyruvate kinase PKM (Homo sapiens), P14618; also: nearly all actives have a fitted effect of over 55% in size
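ATP formation by purified human PK-M2, quantified via coupled luciferase luminescence after 1 h at room temperature with 0.1 mM ADP and 0.5 mM PEP final.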
Numbers stand for hits; n = inactive; u = inconclusive; x = no result given; ! = a repeat was not active; [ ] = another dose, or the depositor's remark. This is a sample that favours compounds with a hit; in the whole collection about 1.4% have one here. Unless noted, calls follow the shape of the dose curve; as a rule, active = well fitted curve in the direction sought with a large enough effect; inconclusive = small, poorly fitted or top-dose-only effect, or another doubt; inactive = no such curve, though single readings can be large; an effect the other way counts as inactive or inconclusive.

SMILES	TrxR1 inh	GLS inhibitor	TrxR1 substrate	LDHA inh	mIDH1 inhibitor	PKM2 activator
CN(CC(=O)Nc1ccc(OC(F)(F)F)cc1)C(=O)c1n[nH]c2ccccc12	x	x	x	n	x	x
COC(=O)c1c(NC(=O)CC2Nc3ccccc3NC2=O)sc(C)c1C (stereo not given)	n	u	n	n	n	n
CC(=O)Nc1sc2cnccc2c1-c1nc2ccccc2s1	x	x	x	n	x	x
CCN(CC)C(=O)N1CCN(/[N+]([O-])=N/Oc2ccc([N+](=O)[O-])cc2[N+](=O)[O-])CC1	22.4µM	x	n	n	x	x
Cc1ccc(-n2c(CCC(=O)O)ccc2-c2cccs2)cc1C	45µM	n	n	n	n	u
Cc1ccc(-c2nc(-c3ccc(F)cc3)no2)cc1	x	x	x	n	x	x
Cc1ccc(OCC(=O)c2c(N)n(C)c(=O)n(C)c2=O)c([N+](=O)[O-])n1	n	14.1µM	n	n	n	x
N#CCCN(C(=O)CCl)c1cccc(Cl)c1	8.91µM	n	n	n	n	n
[N-]=[N+]=CC(=O)C(Cc1ccccc1)N1C(=O)c2ccccc2C1=O (stereo not given)	n	n	n	n	n	11.2µM
O=S(=O)(Nc1nccs1)c1ccc(NS(=O)(=O)c2cccs2)cc1	n	n	n[0.457 µM]	n	n	4.5µM
Cc1ccc(Nc2nc(-c3ccc(C)cc3C)cs2)cc1	x	x	x	n	x	x
COc1ccc2nc(C)c(C(=O)Nc3cc(C)ccn3)cc2c1	x	x	x	n	x	x
CCCCNC(=O)c1ccc(NC(=O)c2ccccc2C)cc1	x	x	x	n	x	x
COCC(=O)N1CCN(c2oc(-c3ccc(C)cc3)nc2S(=O)(=O)c2ccc(F)cc2)CC1	x	x	x	-36	x	x
COc1ccc(OC)c(N2C(=O)[C@@H]3C(c4ccccc4Cl)=NO[C@@H]3C2=O)c1	n	11.2µM	n	n	n	n
COc1ccc([N+](=O)[O-])c(S(=O)(=O)c2ccccc2)n1	u	n	n	n	n	n
CCOc1ccc(Nc2nc3ccccc3nc2NS(=O)(=O)c2ccc(NC(C)=O)cc2)cc1	x	x	x	n	x	x
O=C(COC(=O)C12CC3CC(CC(C3)C1)C2)Nc1ccc(F)cc1[N+](=O)[O-]	x	x	x	n	x	x
CCCCCOc1ccc(C(=O)CCN2CCOCC2)cc1	10µM	n	n	n	n	n
O=C(/C=C/c1ccccc1)Nc1cccnc1	n	n	n	n	n	n
CCCCCCCN1C(Nc2ccccc2)=NC[C@@H]1Cc1ccccc1	n	n	n	n	n	n
CCOC(=O)c1cc2c(=O)n3cccc(C)c3nc2n(Cc2ccco2)c1=NC(=O)c1ccccc1	56.2µM!	n	n[11.4 µM]	n	n	n
O=C1CN(S(=O)(=O)c2ccccc2)CCN1S(=O)(=O)c1ccccc1	n	n	n	n	n	4.47µM
CCCCN(C)CCNC(=O)c1cc2cc3ccc(OC)cc3nc2o1	44.7µM	n	n	n	n	x
O=C(Cc1cccs1)N/N=C/C=C/c1ccco1	45µM	n	n	n	n	n
SMILES	TrxR1 inh	GLS inhibitor	TrxR1 substrate	LDHA inh	mIDH1 inhibitor	PKM2 activator
O=[N+]([O-])c1cccnc1S(=O)(=O)c1ccccc1	1.12µM	n	n	n	n	x
COc1ccc(-c2nnc(C)c3nocc23)cc1	20µM	n	n	n	n	x
Cc1c(Cc2ccccc2)c(=O)oc2cc(O)ccc12	n	n	n	n	n	n
CCN(CC)c1ccc2c(c1)oc(=O)c1c(Cl)cc(=O)oc12	35.5µM	n	n	n	u	n
Cc1ccc(CC(=O)Nc2cc(C(C)(C)C)ccc2O)cc1	x	x	x	n	x	x
O=C(CN1CCN(C(=O)c2ccc3ccccc3c2)CC1)Nc1ccccc1Cl	x	x	x	n	x	x
COC(=O)N/N=C(C)\C=C\c1ccco1	39.8µM	n	n	n	n	n
COc1ccc(C(=O)CCN2CCN(c3ccccc3F)CC2)cc1	1.6µM	n	n	n	n	n
CCCN(CCC)C(=O)c1cc([N+](=O)[O-])cc2c1-c1ccc([N+](=O)[O-])cc1C2=C(C#N)C#N	12.6µM	n	n	n	n	n
c1ccc(-c2nc(CSc3nnnn3C3CCCC3)co2)cc1	x	x	x	n	x	x
CCOC(=O)c1c(NC(C)=O)sc2c1CCC(C=O)=C2Sc1ccccc1	1.3µM	n	n	n	n	n
O=C(c1ccc(NS(=O)(=O)c2cccc3cccnc23)cc1)N1CCCCC1	n	n	n	n	n	15.8µM
COc1ccc(N2C(=O)C(Cl)=C(Nc3ccc(OC)cc3OC)C2=O)cc1	n	n	n	n	n	n
CC(C)Oc1ccccc1-c1cc(C(=O)O)c2ccccc2n1	x	x	x	n	x	x
Cc1cc(C)n2nc3nc(N4CCCCC4)nc(-c4ccco4)c3c2n1	10µM	u	n	n	n	n
N#Cc1ccc(NC(=O)Cn2c(=O)c3c(ncn3Cc3ccccc3)n(Cc3ccccc3)c2=O)cc1	x	x	x	n	x	x
CCCCCCCN(C(=O)CCl)c1cccc(C)c1	39.8µM	n	n	n	n	n
CCc1nc(SCC(=O)Nc2ccc(OC)cc2[N+](=O)[O-])n[nH]1	n	n	n	n	n	25.1µM
O=C(c1ccccc1)n1c(=O)cc[nH]c1=O	n	n	n	n	n	x
O=C1C2C3C=CC(O3)C2C(=O)N1CC(O)c1ccccc1 (stereo not given)	50.1µM	n	n	n	n	n
Cc1nc(S/C(=C\c2ccc(-c3ccc(C(=O)O)c(Cl)c3)o2)C(=O)O)n[nH]1	u	16µM	n	n	n	n
CCCCCS(=O)(=O)c1oc(-c2cccs2)nc1S(=O)(=O)c1ccc(C)cc1	1.6µM	n	n	n	n	x
CC(Sc1ccc([N+](=O)[O-])cn1)C(=O)Nc1nccs1 (stereo not given)	n	n	n	n	n	6.31µM
CCc1ccc(-n2c(CCC(=O)O)ccc2-c2cccs2)cc1	35µM	n	n	n	n	x

High-throughput results deposited in PubChem by National Center for Advancing Translational Sciences (NCATS).
